Reference: PubChem BioAssay
Inconclusive results are not listed. Calls of active or inactive are those of the source.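 The calls were made as follows, unless noted: active = viability increase at or above a cutoff of the median across tested compounds plus 3 SD (cut at about 8.5% in these data, passing the limit was not always enough); inconclusive = some gains above the cutoff, reason not given; inactive = the rest.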

How the values were obtained:
[1] = SK-BR-3 cell growth inhibitors, pilot screen, 24 h, human (AID 572;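 active = viability at or below 10% of carrier control in both of two separate runs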;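 also: compound exposure lasted between 18 and 24 h rather than exactly 24 h; 100% = carrier-treated control wells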); conditions: SK-BR-3 viability, CellTiter-Glo luminescence, at 10 µM, stronger effect = lower value
[2] = HUVEC growth inhibition – cell-based, human, primary screen (AID 575;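 active = viability at or below 30% in both replicate assays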;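 also: 100% = median of untreated cell wells with 0.1% DMSO on each plate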); conditions: HUVEC proliferation, CellTiter-Glo luminescence, 72 h; at 10 µM; stronger effect = lower value
[3] = reversal of MRP1-mediated doxorubicin resistance, pilot screen, H69AR cells, doxorubicin co-treatment (AID 601;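 active = viability loss from added drug above about 55%, and viability with drug at most 40%, in both replicates, limit read from the data, passing the limit was not always enough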); conditions: CellTiter-Glo, 72 h, at 10 µM; for differential viability (reversal): stronger effect = higher value
[4] = 384-well plate pilot, post-Golgi transport modulator project, inhibition of yeast transport mutant growth (AID 636; in the data active = inhibition above about 31%); conditions: absorbance 615 nm, about 18 h, stronger effect = higher value
[5] = growth suppression of yeast trafficking mutant, preliminary HTS, modulators of trafficking downstream of Golgi apparatus project, 1536-format plate, OD 615 nm (AID 637; in the data active = inhibition above about 30%); conditions: yeast transport mutant growth, absorbance 615 nm, 18 h; stronger effect = higher value
[6] = OD615 S. cerevisiae growth inhibition, permissive medium, pilot counter-assay, permissive growth control for S. cerevisiae lifespan shortening project (AID 705;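 active = growth inhibition above 25% in both replicates, a cutoff set 3 SD above the mean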); conditions: OD615, 24 h, at 10 µM, stronger effect = higher value
[7] = Restrictive medium S. cerevisiae growth inhibition, OD615, pilot screen of yeast lifespan reduction project, restrictive growth control (AID 706;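 active = growth inhibition above a set limit, 3 SD over mean compound inhibition, in both replicates, cut at about 43% in these data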;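 also: modified DeaD lifespan yeast strain shifted to restrictive glucose medium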); conditions: OD615, 48 h, at 10 µM, stronger effect = higher value
[8] = viability gain of MRP-1-high H69AR cells under doxorubicin, pilot screen, MRP-1 activator project, CellTiter-Glo, duplicate (AID 807); conditions: H69AR viability with doxorubicin, CellTiter-Glo luminescence; at 10 µM; stronger effect = higher value;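 also: compound pretreatment 18-22 h then 72 h combined with doxorubicin; 0% = doxorubicin alone and 100% = vehicle without doxorubicin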
[9] = growth suppression of beta-catenin knockout HCT116, pilot screen, human colon tumor cells (AID 823;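 active = cell viability at or below a set limit in both duplicate runs, the limit being the all-compound median minus 4 SD, cut at about 23% in these data, passing the limit was not always enough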;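 also: 0% = wells killed by 20 µM Hyamine and 100% = untreated DMSO cell wells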); conditions: CellTiter-Glo, 60 h, at 10 µM, stronger effect = lower value
[10] = growth suppression of PTEN-deleted HCT116, pilot screen, cell-based, HCT116 clonal line, CellTiter-Glo (AID 824;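 active = viability at or below 27.92% in each of two runs, the all-compound median minus 4 SD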;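 also: 0% = 20 µM Hyamine control and 100% = vehicle cell control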); conditions: 60 h, at 10 µM, stronger effect = lower value
[11] = inhibitors of the yeast RAM network, pilot screen, dse1pr::URA3 reporter, 5-FOA selection (AID 869;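 active = inhibition over a set limit, the all-compound mean plus 3 SD, in both replicate runs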;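 also: 0% = DMSO wells with no growth and 100% = 10 µM 1-NA-PP1 with full growth; RAM network block rescues cells from 5-FOA so hits raise OD615 growth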); conditions: S. cerevisiae dse1pr::URA3 5-FOA growth, OD615, 2 d; at 10 µM; stronger effect = higher value; strain carries analog-sensitive mutant Cbk1 kinase
[12] = RAM signaling pathway blockade in yeast – S. cerevisiae, Pdr1DBD-CYC8 efflux-inhibited sensitized strain, primary screen (AID 1298;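 active = RAM network inhibition above 8.4% in each of two replicates, 3 SD over the compound average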;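 also: 0% = DMSO untreated cells without growth and 100% = 10 µM 1-NA-PP1 full growth; higher means more yeast growth rescued from 5-FOA killing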); conditions: S. cerevisiae cbk1-as DSE1-URA3 strain, 5-FOA growth OD615, 2 d; at 50 µM; stronger effect = higher value
[13] = growth inhibitors of H69AR lung tumor, primary screen, human, duplicate replicates (AID 580;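 active = viability at or under a set limit in both replicates, limit being median viability minus 3 SD, cut at about 48% in these data, passing the limit was not always enough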;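 also: 100% = mean luminescence of untreated wells and 0% = no signal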); conditions: H69AR lung tumor cells viability, ATP luminescence, 72 h; at 10 µM; stronger effect = lower value
[14] = H69AR cells + 2 uM doxorubicin, measured here: viability with 2 uM doxorubicin, stronger effect = lower value
[15] = H69AR cells, compound alone cytotoxicity

| SMILES | viability [1] | viability [2] | differential viability (reversal) ([3]; H69AR cells + 2 uM doxorubicin) | viability [3, 14] [%] | viability [3, 15] [%] | inhibition [4] | inhibition [5] | growth inhibition [6] | growth inhibition [7] | viability increase [8] | viability [9] | viability [10] | inhibition [11] | RAM network inhibition [12] | viability [13] |
| --- | --- | --- | --- | --- | --- | --- | --- | --- | --- | --- | --- | --- | --- | --- | --- |
| CSC1=N/C(=C\C=C\c2cccs2)C(=O)S1 | 95% (inactive) | 79.5% (inactive) | -15.6% (inactive) | 67 | 51.4 | -1.15% (inactive) | -6.17% (inactive) | -8% (inactive) | 0.455% (inactive) | -3.44% (inactive) | 95% (inactive) | 99.1% (inactive) | 1.66% (inactive) | 6.92% (inactive) | – |
| COc1ccc(OCCCC(=O)Nc2nncs2)cc1 | 97% (inactive) | 101% (inactive) | 6.49% (inactive) | 83.1 | 89.6 | -5.27% (inactive) | -2.73% (inactive) | -11.5% (inactive) | -0.545% (inactive) | -0.07% (inactive) | 94.5% (inactive) | – | 2.95% (inactive) | 4.52% (inactive) | 89.6% (inactive) |
| CC1CCN(c2c(NCc3ccc(C(=O)N4c5ccccc5CC4C)cc3)c(=O)c2=O)CC1 (stereo not drawn) | 95% (inactive) | 70.5% (inactive) | -11.5% (inactive) | 48.7 | 37.2 | -0.13% (inactive) | 2.33% (inactive) | -17.3% (inactive) | -17.2% (inactive) | -7.24% (inactive) | 72.1% (inactive) | 66.8% (inactive) | 2.15% (inactive) | 2.31% (inactive) | 37.2% (active) |
| COc1cc(-c2nc(-c3ccncc3)no2)cc(OC)c1OC | 100% (inactive) | 101% (inactive) | 1.12% (inactive) | 88 | 89.1 | -5.87% (inactive) | -2.18% (inactive) | -1.17% (inactive) | 11.1% (inactive) | -2.77% (inactive) | 103% (inactive) | 99.3% (inactive) | 2.17% (inactive) | 3.72% (inactive) | 89.1% (inactive) |
| O=C(C1CC1)N1CCc2cc(Br)cc(S(=O)(=O)N3CCOCC3)c21 | 98% (inactive) | 88.5% (inactive) | 10.4% (inactive) | 80.1 | 90.6 | -7.95% (inactive) | 1.11% (inactive) | -11.8% (inactive) | -12.8% (inactive) | -5.31% (inactive) | 91.9% (inactive) | 83.2% (inactive) | 1.35% (inactive) | 2.33% (inactive) | 90.6% (inactive) |
| Cc1cccc(OCC(=O)Nc2ccc(N3CCCC3)cc2)c1C | 112% (inactive) | 88.2% (inactive) | -3.12% (inactive) | 59.7 | 56.5 | -9.2% (inactive) | 1.64% (inactive) | 15.7% (inactive) | 14.8% (inactive) | -3.79% (inactive) | 72.4% (inactive) | 84.8% (inactive) | 2.95% (inactive) | 5.36% (inactive) | – |
| NC(=O)c1sc2nc(N3CCCCC3)c3c(c2c1N)CCCC3 | 75% (inactive) | 82.8% (inactive) | -0.75% (inactive) | 86.4 | 85.7 | -6.89% (inactive) | 2.17% (inactive) | 8.56% (inactive) | – | -3.63% (inactive) | 104% (inactive) | 94.6% (inactive) | 0.715% (inactive) | 5.61% (inactive) | 85.7% (inactive) |
| CCCn1c(=O)c(C(=O)NCc2ccccn2)c(O)c2ccccc21 | 78% (inactive) | 101% (inactive) | -12% (inactive) | 69.6 | 57.5 | 2.27% (inactive) | 13.6% (inactive) | 4.69% (inactive) | 12.5% (inactive) | 1.19% (inactive) | 87.4% (inactive) | 104% (inactive) | -1.17% (inactive) | -1.94% (inactive) | – |
| COc1ccc(NC(=O)Nc2ccc(N3CCCC3=O)cc2)cc1OC | 126% (inactive) | 104% (inactive) | 15.2% (inactive) | 89.1 | 104 | -4.93% (inactive) | -3.64% (inactive) | -1.9% (inactive) | 3.45% (inactive) | -3.97% (inactive) | 107% (inactive) | 93.8% (inactive) | 0.135% (inactive) | 0.87% (inactive) | 104% (inactive) |
| COC(=O)c1cc(=O)n(Cc2ccc3c(c2)OCO3)c(=Nc2ccccc2)s1 | 90% (inactive) | – | -4.97% (inactive) | 43.1 | 38.1 | -5.2% (inactive) | 4.43% (inactive) | 4.22% (inactive) | -1% (inactive) | -5.95% (inactive) | 71.1% (inactive) | 73.3% (inactive) | 3.41% (inactive) | 5.96% (inactive) | – |
| CC(=O)NCCc1ccc(S(=O)(=O)NCc2ccc3c(c2)OCO3)cc1 | 91% (inactive) | 91.9% (inactive) | 12% (inactive) | 91.3 | 103 | -8.27% (inactive) | -6.18% (inactive) | -15.2% (inactive) | -5.52% (inactive) | 0.44% (inactive) | 96.1% (inactive) | 97.1% (inactive) | 1.12% (inactive) | 1.84% (inactive) | 103% (inactive) |
